# M1 agonist: activates the M1 muscarinic receptor. B-score at 10 µM. actives 3% (n = 64,000). AID 626. CHO-M1 cells, Fluo-4 calcium fluorescence, agonist mode; active compounds read high;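 active = fluorescence rise, raw or as B-score row- and column-corrected plate score, outside the 99.7% band of its plate's samples, either direction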
# D1 mod: D1 dopamine receptor (human) allosteric modulation | P21728 | HEK293 D1, CRE-luciferase, dopamine EC30 potentiation; actives deviate in either direction | B-score at 10 µM | actives 5.9% (n = 58,000) | AID 641;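 active = luminescence count or its row- and column-corrected plate score outside the 99.7% band of the plate's sample wells, on either side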
# Target sequence (P21728 whole entry, looked up): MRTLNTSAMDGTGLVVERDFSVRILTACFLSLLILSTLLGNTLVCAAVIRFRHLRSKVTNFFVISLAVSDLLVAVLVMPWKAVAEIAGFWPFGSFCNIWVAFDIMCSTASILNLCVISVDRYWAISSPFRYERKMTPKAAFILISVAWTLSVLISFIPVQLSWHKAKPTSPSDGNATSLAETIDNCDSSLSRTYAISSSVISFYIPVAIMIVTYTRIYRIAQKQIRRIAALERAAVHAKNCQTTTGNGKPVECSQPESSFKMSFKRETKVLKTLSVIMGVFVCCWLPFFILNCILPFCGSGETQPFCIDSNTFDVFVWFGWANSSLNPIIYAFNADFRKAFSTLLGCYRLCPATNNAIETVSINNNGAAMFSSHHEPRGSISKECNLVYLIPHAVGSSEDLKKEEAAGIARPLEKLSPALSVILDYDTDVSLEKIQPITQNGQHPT
# mHtt clearance: compounds clearing mutant huntingtin protein; HeLa Exon1htt(103Q)mCFP, aggregate imaging; zero = plate's median compound well; inhibition, % at 1.5 µM; actives 0.42% (n = 47,000); AID 853;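 active = inhibition of aggregate fluorescence above about 70%, also judged a hit by eye on the cell image, limit read from the data, passing the limit was not always enough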;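 note: cells exposed to compound for three days before fixation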
# M1 antag: blocks the rat M1 muscarinic receptor response to acetylcholine. P08482. CHO-M1 cells, Fluo-4 calcium, ACh EC80 antagonist mode; active compounds read low. B-score at 10 µM. actives 3.4% (n = 64,000);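 active = calcium fluorescence response, raw or row-and-column corrected B-score, differing from the plate sample mean either way at a set confidence level, mostly lower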
# Numbers without * were called inactive; . = no result shown. Most compounds without a hit are left out; they make up all but 9.1% or so of the library.
SMILES,M1 agonist,D1 mod,mHtt clearance,M1 antag
Cc1noc(C(=O)N2CC3(C)CC2CC(C)(C)C3)c1Cl (configuration not stated),-1.8,-0.39,.,0.04
CC(C)c1ccc(NC(=O)c2csnn2)cc1,0.83,-4.5*,.,0.0053
Cc1cccc(NC(=O)Cc2noc3ccccc23)c1,.,.,84*,.
C=CCn1c(N)c(C(=O)NCCC2=CCCCC2)sc1=S,-0.31,0.8,-47,0.041
O=C(CSc1nnc(-c2cccs2)n1-c1ccccc1)NCc1ccc2c(c1)OCO2,0.21,0.47,73*,0.54
COc1ccc(NC(=O)C2CCN(S(=O)(=O)c3c(C)noc3C)CC2)cc1Cl,.,.,-30,.
O=C(c1cc2ccccc2oc1=O)N(Cc1ccccc1)Cc1ccc2c(c1)OCO2,.,.,36,.
O=C(O)c1ccccc1C(=O)N1CCN(c2cccc(Cl)c2)CC1,.,.,3,.
O=C(CCCNS(=O)(=O)c1cccc2nsnc12)NCCc1ccccc1,-1.2,-4*,.,0.0035
CCN1CCN(C(=O)c2ccc3c(c2)N(Cc2ccc(F)cc2)C(=O)c2ccccc2S3=O)CC1 (configuration not stated),-1,0.73,.,-0.05
Cn1c(=O)oc2cc(S(=O)(=O)Nc3ccc4c(c3)OCO4)ccc21,-1.6,-0.65,.,0.44
CCn1c(=S)[nH]c2nc3c(cc2c1=O)CCCC3,.,.,71*,.
O=C(NC(=O)c1ccccc1)OCC1CCCN2CCCCC12 (configuration not stated),.,.,3,.
O=C(Nc1ccccc1)N1CCCc2ccccc21,.,.,83*,.
COc1ccc(N2CCN(C(=O)CSc3nnc(CNc4ccccc4)o3)CC2)cc1,-2.5*,0.5,22,-0.31
CCOC(=O)c1c(NC(=O)CSc2nnnn2C)sc(C)c1C,0.65,1.7,20,-0.81
O=C(Nc1ncc(Cc2ccccc2)s1)C1CCCO1 (configuration not stated),0.17,-3.7*,47,-0.89
CCn1cc(S(=O)(=O)CC(=O)NC2CCCCC2)c2ccccc21,1.1,1.2,2,3.2*
O=C(CN1CCN(Cc2ccc3c(c2)OCO3)CC1)N1CCc2[nH]c3ccccc3c2C1,-0.78,-0.75,41,-1.7
O=C1c2cccnc2C(Nc2ccc(S(=O)(=O)N3CCCCC3)cc2)N1Cc1ccccc1 (configuration not stated),2.5,-1.4*,.,-1.2
CCCCc1ccc(Nc2ncnc3nc[nH]c23)cc1,-0.066,-2.3,2,-0.6
N#Cc1nc(-c2cccs2)oc1N1CCN(Cc2ccccc2)CC1,0.007,0.44,17,0.19
Cc1c(S(=O)(=O)N2CCN(c3cccc(C(F)(F)F)c3)CC2)c(=O)n(C)c(=O)n1C,-0.4,-0.26,.,-0.035
COCCn1c(C)nc2oc3ccc(Br)cc3c(=O)c2c1=O,0.37,-0.24,-10,1.9*
O=C(CSc1nnnn1-c1ccc2c(c1)OCCO2)Nc1nc2c(s1)CCCC2,-0.86,0.29,77*,-0.33
SMILES,M1 agonist,D1 mod,mHtt clearance,M1 antag
CC1(C)Oc2ccc(NC(=O)C3COc4ccccc4O3)cc2O1 (configuration not stated),0.0013,-4.3*,-117,-0.3
Nc1nc(SCC(=O)NCCCN2CCOCC2)nc2sc3c(c12)CCC3,-0.083,-1.3,.,-0.00057
CN1CCN(c2ccc(NC(=O)c3ccc4c(c3)OCO4)cc2)CC1,-1.5,-5.1*,.,-1.1
CCOC(=O)N1CCN(C(=O)c2ccc3c(=O)n(CC4CCCO4)c(=S)[nH]c3c2)CC1 (configuration not stated),.,.,-11,.
CC1(C)Cc2c(sc3nc(-c4ccccc4)n(N)c(=O)c23)CO1,.,.,-3,.
O=C(Cn1cnc2c(oc3ccccc32)c1=O)NCC1CCCO1 (configuration not stated),-1.6,0.061,.,-0.31
COc1ccc(C2CC(C(F)(F)F)n3nc(C(=O)NCc4c(C)nn(C)c4C)c(Cl)c3N2)cc1 (configuration not stated),0.027,-3.1*,.,0.7
COc1ccc(OC)c(NC(=O)Cn2cc(C(=O)c3ccco3)c3ccccc32)c1,0.39,-0.42,76*,0.51
CCOc1ccc2[nH]c(=O)c(CN(Cc3cccs3)Cc3nnnn3C(C)(C)CC)cc2c1,0.92,1.1,14,0.77
CCN(CC)CCCN1C(=O)C(=O)/C(=C(/O)c2ccc3c(c2)OCCO3)C1c1ccc(C)o1 (configuration not stated),-1,2.3*,.,-0.28
CC(C)CNC(=O)c1cccc(NC(=O)c2ccc(NC(=O)c3ccco3)cc2)c1,0.6,-0.42,18,1.4*
Cn1c(=O)cc(SCC(=O)NCCN2CCN(c3ccccc3F)CC2)c2cc(Cl)ccc21,0.39,0.082,.,-1
Cc1ccc(C)c(OCC(O)CN2CCCCC2C)c1 (configuration not stated),0.48,-6*,-30,0.37
c1coc(CNc2nc3ccccc3n2CCN2CCOCC2)c1,0.076,-0.71,-2,-0.18
O=S(=O)(c1ccc(Cl)cc1)N1CCC(n2cnc3cc(C(F)(F)F)ccc32)CC1,.,.,0,.
COc1cccc(C(=O)OCn2nnc3ccccc3c2=O)c1OC,-0.4,5.2*,.,-0.4
COc1ccc(OC)c(C2CC(=O)Nc3cc(OC)c(OC)c(OC)c32)c1 (configuration not stated),0.35,.,.,-0.22
COC(=O)c1ccc(NC(=O)C2CC2)o1,.,.,1,.
CCc1[nH]nc2c1C(c1ccc(Br)s1)C(C#N)=C(N)O2 (configuration not stated),-0.24,.,64,2.5*
COc1ccc(-n2ncc3c(N4CCC(C)CC4)ncnc32)cc1,0.00039,-5.8*,.,0.35
O=C(NCCCN1CCN(c2ccccc2)CC1)Nc1ccccc1C(F)(F)F,-0.93,-2.7*,-18,-0.69
O=C1c2ccccc2-c2ncnc3cccc1c23,0.32,13*,-54,-0.19
O=C(Nc1ccc(Cl)cc1)N1CCC(c2nc(-c3cccs3)no2)CC1,-2.5*,-0.92,4,0.0077
COc1cccc(-c2nnc(SCC(=O)Nc3ccc4c(c3)OCCO4)n2Cc2ccco2)c1,5.8*,0.29,.,-0.12
COc1ccccc1N1CCN(CCCNC(=O)Nc2ccccc2)CC1,0.29,-4.8*,34,0.18
SMILES,M1 agonist,D1 mod,mHtt clearance,M1 antag
CCCc1[nH]nc2c1C(c1cc(OC)cc(OC)c1)C(C#N)=C(N)O2 (configuration not stated),1.5,.,10,0.081
CC1CCc2nc(NC(=O)C3CCCO3)sc2C1 (configuration not stated),-0.78,-4.6*,-26,0.64
Cc1ccc(-c2[nH]nc3c2C(c2cccnc2)C(C#N)=C(N)O3)cc1 (configuration not stated),-0.24,14*,5,0.097
CCCn1c(SCC(=O)Nc2ccc3c(c2)OCO3)nc2c1c(=O)n(C)c(=O)n2C,-0.17,4.8*,.,-0.66
Cc1oc(-c2nc3ccccc3n2C)cc1C(=O)c1ccccc1,-0.84,-3.8*,.,-1.9
CCCCCCn1c(SCCOC)nc2c1c(=O)[nH]c(=O)n2C,-0.28,9.4*,.,0.17
Cc1ccc(SCc2[nH]nc3c2C(c2ccc(C)o2)C(C#N)=C(N)O3)cc1 (configuration not stated),-0.39,-0.22,.,0.33
Cc1ccc(S(=O)(=O)NCc2cn3c(C)csc3n2)cc1,-0.077,.,25,1.7

# High-throughput results as filed in PubChem BioAssay.
